According to PubChem BioAssay AID1117288 (Broad Institute, 2014):
Entries with a potency or affinity are not part of this list. Records with an inconclusive call do not appear. Active and inactive are the calls of the source.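 How the source made its calls: active means compound whose fitted half-inhibition dose sits at or below twice its top tested dose in every test run; inconclusive means test runs disagree, or every run is unclear; inactive means inactive in every test run.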

The compounds below were run against Leucyl-cystinyl aminopeptidase (Mus musculus) (UniProt Q8C129) (assay: IRAP enzyme inhibitors, dose response, selectivity assay for ERAP1 modulator project, biochemical, dry powder samples, set 3 (AID 1117288)). Settings: purified IRAP enzyme, Leu-AMC fluorescence, 1 h; series mostly up to 50 µM; activity change, negative = inhibition: at the top concentration.
Sequence of Leucyl-cystinyl aminopeptidase (Mus musculus) (Q8C129 whole entry, looked up): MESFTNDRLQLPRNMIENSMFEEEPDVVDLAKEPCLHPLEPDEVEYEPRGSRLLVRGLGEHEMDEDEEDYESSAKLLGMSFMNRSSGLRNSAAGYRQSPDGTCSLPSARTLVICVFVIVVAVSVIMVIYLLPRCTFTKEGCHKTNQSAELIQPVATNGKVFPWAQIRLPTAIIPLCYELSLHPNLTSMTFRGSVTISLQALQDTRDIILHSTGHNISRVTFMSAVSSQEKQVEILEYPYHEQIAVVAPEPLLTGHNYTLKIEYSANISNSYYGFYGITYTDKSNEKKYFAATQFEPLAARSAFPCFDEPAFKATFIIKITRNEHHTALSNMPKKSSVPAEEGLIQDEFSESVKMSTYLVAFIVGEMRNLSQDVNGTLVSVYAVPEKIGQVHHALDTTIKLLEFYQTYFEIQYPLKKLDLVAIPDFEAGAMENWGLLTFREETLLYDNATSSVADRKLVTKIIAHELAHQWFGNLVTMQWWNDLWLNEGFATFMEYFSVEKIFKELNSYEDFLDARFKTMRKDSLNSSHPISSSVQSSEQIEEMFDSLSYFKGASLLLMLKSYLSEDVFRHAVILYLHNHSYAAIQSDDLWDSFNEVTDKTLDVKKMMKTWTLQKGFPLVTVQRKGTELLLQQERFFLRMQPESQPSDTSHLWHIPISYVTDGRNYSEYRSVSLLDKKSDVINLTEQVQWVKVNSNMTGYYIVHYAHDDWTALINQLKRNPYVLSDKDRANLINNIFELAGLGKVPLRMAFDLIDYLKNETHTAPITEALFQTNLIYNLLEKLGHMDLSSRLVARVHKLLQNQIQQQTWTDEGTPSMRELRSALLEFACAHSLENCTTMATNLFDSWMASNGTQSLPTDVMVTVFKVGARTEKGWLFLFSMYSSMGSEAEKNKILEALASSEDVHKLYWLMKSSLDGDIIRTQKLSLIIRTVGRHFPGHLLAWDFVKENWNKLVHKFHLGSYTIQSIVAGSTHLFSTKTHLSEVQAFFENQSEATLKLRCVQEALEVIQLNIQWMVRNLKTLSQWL

Activity change, negative = inhibition, inactive:
Cc1ccc(C(=O)O)cc1S(=O)(=O)Nc1cc(C(F)(F)F)ccc1N1CCCCC1 -2.16%
O=C(O)c1ccc(Br)c(S(=O)(=O)Nc2cc(C(F)(F)F)ccc2N2CCCCC2)c1 -5.39%
COc1ccc(C(=O)O)cc1S(=O)(=O)Nc1cc(C(F)(F)F)ccc1N1CCOCC1 28.6%
COc1ccc(C(=O)O)cc1S(=O)(=O)Nc1cccc(N2CCCCC2)c1C(F)(F)F 13.9%
COc1ccc(C(=O)O)cc1S(=O)(=O)Nc1ccc(N2CCCCC2)cc1C(F)(F)F 9.65%
COc1ccc(C(=O)O)cc1S(=O)(=O)Nc1cc(C(F)(F)F)ccc1N1CCN(C)CC1 26.8%
COC(=O)c1ccc(OC)c(S(=O)(=O)Nc2cc(C(F)(F)F)ccc2N2CCCCC2)c1 16.9%
O=C(O)c1cc(F)cc(S(=O)(=O)Nc2cc(C(F)(F)F)ccc2N2CCCCC2)c1 -0.991%
COc1ccc(C(=O)O)cc1S(=O)(=O)Nc1cc(C(F)(F)F)ccc1N(C)C 3.47%
COc1ccc(C(=O)O)cc1S(=O)(=O)Nc1cc(C)ccc1N1CCCCC1 -13.8%
O=C(O)c1ccc(Cl)c(S(=O)(=O)Nc2cc(C(F)(F)F)ccc2N2CCCCC2)c1 17.3%
Cc1ccc(S(=O)(=O)Nc2cc(C(F)(F)F)ccc2N2CCCCC2)cc1C(=O)O 0.616%
O=C(O)c1cccc(S(=O)(=O)Nc2cc(C(F)(F)F)ccc2N2CCCCC2)c1 22.7%
COc1ccc(C(=O)O)cc1S(=O)(=O)Nc1cc(F)ccc1N1CCCCC1 13.7%
COc1ccc(C(=O)O)cc1S(=O)(=O)Nc1ccccc1N1CCCCC1 3.15%
COc1ccc(C(=O)O)cc1S(=O)(=O)N(C)c1cc(C(F)(F)F)ccc1N1CCCCC1 5.09%
COc1ccc(C(=O)O)cc1S(=O)(=O)N1CCN(c2ccc(C(F)(F)F)cc2N)CC1 14.3%

outcome, inactive:
COc1ccc(C(=O)O)cc1S(=O)(=O)Nc1cc(C(F)(F)F)ccc1N1CCCCC1
